From PubChem BioAssay (EPA / NIEHS)
Inconclusive results are not listed. Activity calls are given as the source filed them. The calls were made as follows, unless noted: active = hit-call score of the fitted dose curve at least 0.9, where 1 is the maximum; inactive = score below 0.9.

What was measured:
[1] = ATG_PXRE_CIS: Attagene CIS-FACTORIAL HepG2 Assay for human Pregnane X Receptor Element (PXRE) (AID 2282957); conditions: HepG2 Attagene CIS-FACTORIAL PXRE reporter, mRNA; actives raise or lower the signal
Method in brief: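 Reporter transcripts under endogenous PXR-responsive cis-regulation quantified from total RNA of transfected HepG2 cells 24 h post-dosing, via RT-PCR with fluorescent primer extension and capillary electrophoresis. Gain or loss of signal fitted against DMSO baseline.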

[2] = ATG_PPRE_CIS: Attagene CIS-FACTORIAL HepG2 Assay for human Peroxisome Proliferator-activated Response Element (PPRE) (AID 2282958); conditions: HepG2 PPRE cis-element reporter, Attagene transcription factor profiling; actives raise or lower the signal
Method in brief: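 HepG2 cells transiently transfected with multiplexed cis-element reporter units measure endogenous transcription factor activity. After 24 h compound exposure, reporter mRNA is quantified by RT-PCR, 6-FAM labeling, HpaI digestion and capillary electrophoresis; bidirectional fits are made against DMSO baseline.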

[3] = ATG_RORE_CIS: Attagene CIS-FACTORIAL HepG2 Assay for human RAR-related Orphan Receptor Element (RORE) (AID 2282959); conditions: HepG2 Attagene cis-factorial RORE reporter, mRNA; actives raise or lower the signal
Method in brief: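 HepG2 cells transiently transfected with multiple cis-element reporter transcription units, exposed to chemical for 24 h. Reporter mRNA quantified by RT-PCR, 6-FAM primer-extension labeling, HpaI digestion and capillary electrophoresis; bidirectional fit versus DMSO baseline.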

[4] = ATG_Sox_CIS: Attagene CIS-FACTORIAL HepG2 Assay for human SRY-box transcription factor (SOX) (AID 2282960); conditions: HepG2 Attagene cis-factorial SOX reporter, mRNA; actives raise or lower the signal
Method in brief: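 HepG2 cells transiently transfected with cis-element-driven multiple reporter transcription units, dosed 24 h; reporter mRNA measured by RT-PCR, FAM labelling, HpaI digestion and capillary electrophoresis. Bidirectional fit versus DMSO baseline.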

[5] = target: Transcription factor Sp1 (Homo sapiens) (UniProt P08047); experiment: ATG_Sp1_CIS: Attagene CIS-FACTORIAL HepG2 Assay for human Specificity Protein 1 (Sp1) (AID 2282961); conditions: HepG2 Sp1 cis-reporter transcription, actives raise or lower the signal
Transcription factor Sp1 (Homo sapiens), sequence (P08047 whole entry, looked up): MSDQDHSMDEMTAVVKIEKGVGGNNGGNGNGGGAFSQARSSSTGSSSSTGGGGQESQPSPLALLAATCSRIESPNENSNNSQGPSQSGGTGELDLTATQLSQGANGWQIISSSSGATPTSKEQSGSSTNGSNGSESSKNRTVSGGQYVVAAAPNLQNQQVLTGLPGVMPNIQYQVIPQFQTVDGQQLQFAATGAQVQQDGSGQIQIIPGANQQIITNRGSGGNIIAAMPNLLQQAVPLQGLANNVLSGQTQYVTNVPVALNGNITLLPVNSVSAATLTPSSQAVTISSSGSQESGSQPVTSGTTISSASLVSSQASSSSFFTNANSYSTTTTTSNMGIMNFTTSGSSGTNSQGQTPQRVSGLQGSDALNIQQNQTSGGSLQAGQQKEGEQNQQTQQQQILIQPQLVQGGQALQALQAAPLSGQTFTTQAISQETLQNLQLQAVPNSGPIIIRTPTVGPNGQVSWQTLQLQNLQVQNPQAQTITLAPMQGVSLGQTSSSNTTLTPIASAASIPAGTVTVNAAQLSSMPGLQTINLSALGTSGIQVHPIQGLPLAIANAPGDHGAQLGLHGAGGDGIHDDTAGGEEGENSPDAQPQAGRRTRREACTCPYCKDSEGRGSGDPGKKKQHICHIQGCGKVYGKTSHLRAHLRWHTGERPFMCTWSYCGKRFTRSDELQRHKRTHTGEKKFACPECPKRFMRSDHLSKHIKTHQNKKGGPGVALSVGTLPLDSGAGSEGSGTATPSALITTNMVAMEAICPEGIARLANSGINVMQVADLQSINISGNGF
Method in brief: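 HepG2 cells transiently transfected with multiple reporter transcription units driven by cis-regulatory elements; Sp1-responsive reporter mRNA measured 24 h after dosing by RT-PCR and capillary electrophoresis fluorescence, fitted bidirectionally against DMSO baseline.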

[6] = ATG_SREBP_CIS: Attagene CIS-FACTORIAL HepG2 Assay for human Sterol Regulatory Element Binding (SREBP) (AID 2282962); conditions: HepG2 Attagene cis-factorial SREBP reporter, mRNA; actives raise or lower the signal
Method in brief: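 Endogenous SREBP activity read as cis-element-driven reporter transcript in transiently transfected HepG2, 24 h post-dosing; quantified via RT-PCR plus capillary electrophoresis of fluorescent fragments. Gain or loss of signal fitted relative to DMSO baseline.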

[7] = target: Signal transducer and activator of transcription 3 (Homo sapiens) (UniProt P40763); experiment: ATG_STAT3_CIS: Attagene CIS-FACTORIAL HepG2 Assay for human Signal Transducer and Activator of Transcription 3 (STAT3) (AID 2282963); conditions: HepG2, Attagene cis-factorial STAT3 reporter transcription; actives raise or lower the signal
Signal transducer and activator of transcription 3 (Homo sapiens), sequence (P40763 whole entry, looked up): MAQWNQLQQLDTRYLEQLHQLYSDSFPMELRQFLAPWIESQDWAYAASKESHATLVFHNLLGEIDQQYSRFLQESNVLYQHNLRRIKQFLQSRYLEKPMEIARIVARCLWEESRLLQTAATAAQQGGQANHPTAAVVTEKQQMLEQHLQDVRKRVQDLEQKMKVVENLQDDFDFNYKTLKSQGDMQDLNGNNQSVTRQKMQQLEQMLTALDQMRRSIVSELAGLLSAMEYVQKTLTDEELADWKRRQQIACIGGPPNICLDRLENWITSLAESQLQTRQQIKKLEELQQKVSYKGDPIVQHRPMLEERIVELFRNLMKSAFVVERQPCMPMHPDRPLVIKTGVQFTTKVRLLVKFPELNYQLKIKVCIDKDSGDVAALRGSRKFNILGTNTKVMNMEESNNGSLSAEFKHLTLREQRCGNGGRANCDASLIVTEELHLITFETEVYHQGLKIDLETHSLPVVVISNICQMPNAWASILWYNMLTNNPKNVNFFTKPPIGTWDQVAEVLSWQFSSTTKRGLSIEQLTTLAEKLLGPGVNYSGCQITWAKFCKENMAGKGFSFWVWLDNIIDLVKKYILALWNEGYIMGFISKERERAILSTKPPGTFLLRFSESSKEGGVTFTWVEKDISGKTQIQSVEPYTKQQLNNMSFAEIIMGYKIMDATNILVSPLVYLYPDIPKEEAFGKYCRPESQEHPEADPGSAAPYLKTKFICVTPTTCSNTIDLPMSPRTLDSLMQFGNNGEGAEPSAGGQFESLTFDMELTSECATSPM
Method in brief: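 Uses human liver HepG2 transiently carrying cis-regulated reporter transcription units. Following 24 h dosing, reporter mRNA induction was detected by RT-PCR and capillary electrophoresis, analysed bidirectionally versus DMSO.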

[8] = ATG_TA_CIS: Attagene CIS-FACTORIAL HepG2 Assay for human TA Basal Promoter (AID 2282964); conditions: HepG2 Attagene CIS-factorial TA basal promoter reporter; actives raise or lower the signal
Method in brief: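 Read-out: fluorescent reporter-transcript fragments resolved by capillary electrophoresis after RT-PCR and HpaI digestion. Source: HepG2 cells carrying transiently transfected multi-reporter cis constructs, treated 24 h. Endpoint fitted bidirectionally relative to DMSO.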

[9] = ATG_TCF_b_cat_CIS: Attagene CIS-FACTORIAL HepG2 Assay for human T-Cell-Factor with beta-catenin (TCF/b-cat) (AID 2282965); conditions: HepG2 TCF/beta-catenin cis-reporter transcription, actives raise or lower the signal
Method in brief: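 HepG2 cells transiently transfected with multiple cis-promoter-regulated reporter transcription units, so endogenous transcription factor activity is measured. Reporter mRNA read 24 hours after dosing by RT-PCR, fluorescent labelling and capillary electrophoresis; bidirectional fitting against DMSO.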

[10] = ATG_TGFb_CIS: Attagene CIS-FACTORIAL HepG2 Assay for human Transforming Growth Factor (TGF) (AID 2282967); conditions: HepG2 Attagene CIS TGFb reporter, mRNA transcription; actives raise or lower the signal
Method in brief: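 Transient MRTU transfection of HepG2 (FuGene 6). Dose 24 h. TriZol RNA, oligo(dT) RT, PCR, 6-FAM primer extension, HpaI cut, CE. Bidirectional fit, DMSO = baseline.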

[11] = ATG_VDRE_CIS: Attagene CIS-FACTORIAL HepG2 Assay for human Vitamin D Receptor Element (VDRE) (AID 2282968); conditions: HepG2 VDRE cis-reporter transcription, actives raise or lower the signal
Method in brief: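 Transfected HepG2 reporter cells, chemical treatment 24 h. RNA isolated, cDNA amplified with reporter-specific primers, products analysed by capillary electrophoresis. Endpoint fitted in both directions versus DMSO.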

[12] = target: Estrogen receptor (Homo sapiens) (UniProt P03372); experiment: ATG_ERa_TRANS: Attagene TRANS-FACTORIAL HepG2 Assay for human Estrogen Receptor alpha (ERa) (AID 2282970; active = hit-call score of the fitted dose curve at least 0.9, where 1 is the maximum); conditions: HepG2 Attagene TRANS ERa GAL4 reporter, mRNA
Estrogen receptor (Homo sapiens), sequence (P03372 whole entry, looked up, the tested form may be a part): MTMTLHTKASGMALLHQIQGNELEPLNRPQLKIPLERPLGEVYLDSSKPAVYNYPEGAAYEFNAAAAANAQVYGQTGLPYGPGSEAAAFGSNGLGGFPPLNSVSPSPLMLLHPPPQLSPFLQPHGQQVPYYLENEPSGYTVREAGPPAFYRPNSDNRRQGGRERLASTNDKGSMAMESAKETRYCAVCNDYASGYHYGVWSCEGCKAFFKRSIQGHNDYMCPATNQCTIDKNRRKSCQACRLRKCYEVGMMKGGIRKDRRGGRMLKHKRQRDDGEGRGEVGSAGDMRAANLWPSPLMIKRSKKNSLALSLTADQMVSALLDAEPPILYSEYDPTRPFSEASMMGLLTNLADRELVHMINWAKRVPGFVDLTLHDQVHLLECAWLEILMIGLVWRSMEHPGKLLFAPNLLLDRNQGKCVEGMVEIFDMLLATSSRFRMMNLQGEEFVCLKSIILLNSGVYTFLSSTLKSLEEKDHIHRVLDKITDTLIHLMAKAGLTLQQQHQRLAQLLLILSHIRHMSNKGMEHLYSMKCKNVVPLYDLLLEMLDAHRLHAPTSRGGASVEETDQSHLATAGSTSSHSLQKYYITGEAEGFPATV
Method in brief: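 Reporter transcripts were measured 24 h after dosing by RT-PCR with fluorescent primer extension and capillary electrophoresis. The system is transiently transfected HepG2 expressing exogenous NR-Gal4 chimeras driving GAL4-UAS reporters; DMSO is the baseline.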

[13] = target: X-box-binding protein 1 (Homo sapiens) (UniProt P17861); experiment: ATG_Xbp1_CIS: Attagene CIS-FACTORIAL HepG2 Assay for human X-box Binding Protein 1 (XBP1) (AID 2282972); conditions: HepG2 XBP1 cis-element reporter, Attagene multiplex; actives raise or lower the signal
X-box-binding protein 1 (Homo sapiens), sequence (P17861 whole entry, looked up): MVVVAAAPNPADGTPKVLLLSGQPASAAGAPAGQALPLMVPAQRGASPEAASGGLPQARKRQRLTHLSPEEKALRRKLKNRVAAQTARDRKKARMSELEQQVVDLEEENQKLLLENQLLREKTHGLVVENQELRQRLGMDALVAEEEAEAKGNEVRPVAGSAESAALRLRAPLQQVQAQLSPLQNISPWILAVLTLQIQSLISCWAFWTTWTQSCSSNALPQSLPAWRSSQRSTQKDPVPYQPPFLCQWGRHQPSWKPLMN
Method in brief: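 Reporter transcripts were quantified by RT-PCR with fluorescent primer extension and capillary electrophoresis after 24 h chemical exposure. Cells: transiently transfected HepG2 carrying cis-regulated reporter constructs; data fitted bidirectionally relative to DMSO.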

[14] = ATG_PBREM_CIS: Attagene CIS-FACTORIAL HepG2 Assay for human Phenobarbital-responsive Enhancer Module (PBREM) (AID 2282955); conditions: HepG2 PBREM cis-reporter, Attagene multiplexed transcription; actives raise or lower the signal
Method in brief: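 HepG2 cells transiently transfected with multiple cis-regulated reporter transcription units; endogenous factor activity at the PBREM element measured as reporter mRNA 24 h after dosing, via RT-PCR and capillary electrophoresis of fluorescent fragments; bidirectional fitting versus DMSO.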

[15] = target: Nuclear receptor subfamily 1 group I member 3 (Homo sapiens) (UniProt Q14994); experiment: ATG_CAR_TRANS: Attagene TRANS-FACTORIAL HepG2 Assay for human Constitutive Androstane Receptor (CAR) (AID 2282969; active = hit-call score of the fitted dose curve at least 0.9, where 1 is the maximum;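 also: activators raise reporter mRNA above DMSO so AC50 marks induction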); conditions: HepG2 Attagene TRANS-FACTORIAL CAR reporter
Nuclear receptor subfamily 1 group I member 3 (Homo sapiens), sequence (Q14994 whole entry, looked up, the tested form may be a part): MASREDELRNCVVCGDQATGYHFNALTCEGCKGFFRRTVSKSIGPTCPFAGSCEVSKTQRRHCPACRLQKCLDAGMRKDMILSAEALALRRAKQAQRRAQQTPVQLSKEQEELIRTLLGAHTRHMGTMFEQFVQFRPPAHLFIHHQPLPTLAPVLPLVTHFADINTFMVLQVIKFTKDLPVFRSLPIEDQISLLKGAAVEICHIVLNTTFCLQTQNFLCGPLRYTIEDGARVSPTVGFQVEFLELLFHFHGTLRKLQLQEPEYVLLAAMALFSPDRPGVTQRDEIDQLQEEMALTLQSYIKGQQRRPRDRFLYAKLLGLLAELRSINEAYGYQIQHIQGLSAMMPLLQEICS
Method in brief: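 Steps: transient transfection of HepG2 with multiple GAL4-UAS reporter units; 24 h compound incubation; RNA isolation, RT-PCR, 6-FAM primer extension, HpaI digest; capillary electrophoresis. Gain-of-signal relative to DMSO negative control.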

[16] = ATG_M_19_TRANS: Attagene TRANS-FACTORIAL HepG2 Assay for M19 Transcription Factor (Internal Marker) (AID 2282974; active = hit-call score of the fitted dose curve at least 0.9, where 1 is the maximum); conditions: HepG2 Attagene TRANS-FACTORIAL M19 internal marker reporter
Method in brief: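 HepG2 cells transiently transfected with multiple GAL4-UAS reporter transcription units were exposed to chemicals for 24 h. Reporter mRNA was read by RT-PCR, 6-FAM primer extension, HpaI digestion and capillary electrophoresis; gain of signal fitted relative to DMSO.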

[17] = ATG_TAL_CIS: Attagene CIS-FACTORIAL HepG2 Assay for human TAL Basal Promoter (AID 2282966); conditions: HepG2 Attagene cis-factorial TAL promoter reporter; actives raise or lower the signal;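 also: background control endpoint measuring basal TAL promoter reporter mRNA not a specific factor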
Method in brief: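 Background-control endpoint: basal TAL promoter reporter transcripts in transiently transfected HepG2, measured 24 h after dosing. Read-out by RT-PCR with fluorescent primer extension and capillary electrophoresis; gain or loss of signal fitted relative to DMSO.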

[18] = target: Paired box protein Pax-6 (Homo sapiens) (UniProt P26367); experiment: ATG_Pax6_CIS: Attagene CIS-FACTORIAL HepG2 Assay for human Paired Box 6 (PAX6) (AID 2282956); conditions: HepG2 CIS-FACTORIAL PAX6 reporter transcription, RNA readout; actives raise or lower the signal
Paired box protein Pax-6 (Homo sapiens), sequence (P26367 whole entry, looked up): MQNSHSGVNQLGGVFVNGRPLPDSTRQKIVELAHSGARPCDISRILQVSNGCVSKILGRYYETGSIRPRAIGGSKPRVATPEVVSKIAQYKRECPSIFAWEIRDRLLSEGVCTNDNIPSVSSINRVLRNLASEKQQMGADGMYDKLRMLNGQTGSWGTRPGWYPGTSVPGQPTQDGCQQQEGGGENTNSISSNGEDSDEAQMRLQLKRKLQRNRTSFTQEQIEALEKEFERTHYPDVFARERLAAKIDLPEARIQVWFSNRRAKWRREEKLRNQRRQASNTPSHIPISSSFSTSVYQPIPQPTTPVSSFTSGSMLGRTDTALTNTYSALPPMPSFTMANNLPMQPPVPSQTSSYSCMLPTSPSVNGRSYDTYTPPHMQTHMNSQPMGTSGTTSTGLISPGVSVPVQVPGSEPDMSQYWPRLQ
Method in brief: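 Read-out is reporter transcript level, measured by RT-PCR with fluorescent primer extension and capillary electrophoresis after 24 h dosing of transfected HepG2 cells. Activity in either direction fitted relative to DMSO control.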

[19] = ATG_GAL4_TRANS: Attagene TRANS-FACTORIAL HepG2 Assay for GAL4 (Internal Marker) (AID 2282976; active = hit-call score of the fitted dose curve at least 0.9, where 1 is the maximum); conditions: HepG2 Attagene TRANS GAL4 internal marker reporter
Method in brief: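 In transfected human HepG2 liver cells dosed 24 h, GAL4 reporter mRNA serves as a baseline marker. Detection by RT-PCR with fluorescent capillary electrophoresis, activity fitted upward relative to DMSO.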

Measured: AC50

O=C(NO)C1(NS(=O)(=O)c2ccc(Oc3ccc(F)cc3)cc2)CCOCC1
active: [6] 31.2 µM
not listed: [14] | [15] | [16] | [17] | [18] | [19]
inactive: all other assays above

O=C(O)c1cccc(C[C@@H]2COc3ccc(OCc4nc5cc(F)ccc5s4)cc3[C@@H]2O)c1
active: [9] 37.8 µM | [13] 160 µM
not listed: [2] | [4] | [17] | [18] | [19]
inactive: all other assays above

c1ccc2ncccc2c1
not listed: [4] | [11] | [13] | [15] | [16] | [17] | [18] | [19]
inactive: all other assays above

OC[C@H]1O[C@@H]2O[C@H]3[C@H](O)[C@@H](O)[C@@H](O[C@H]4[C@H](O)[C@@H](O)[C@@H](O[C@H]5[C@H](O)[C@@H](O)[C@@H](O[C@H]6[C@H](O)[C@@H](O)[C@@H](O[C@H]7[C@H](O)[C@@H](O)[C@@H](O[C@H]1[C@H](O)[C@H]2O)O[C@@H]7CO)O[C@@H]6CO)O[C@@H]5CO)O[C@@H]4CO)O[C@@H]3CO
active: [1] 18.4 µM
not listed: [2] | [12] | [13] | [15] | [16] | [18] | [19]
inactive: all other assays above

CCCCCCCCCCCCCCO
active: [1] 100 µM | [6] 171 µM | [7] 158 µM | [17] 100 µM
not listed: [2] | [3] | [14] | [15] | [18] | [19]
inactive: all other assays above

CCc1ccc(O)c(C(C)(C)C)c1
active: [1] 15.9 µM | [2] 42 µM | [11] 43 µM | [12] 24.2 µM
not listed: [4] | [13] | [14] | [15] | [18] | [19]
inactive: all other assays above

CCCCOC(=O)c1ccccc1
not listed: [12] | [14] | [15] | [16] | [17] | [19]
inactive: all other assays above

CCCCCCCC/C=C\CCCCCCCC(=O)OC[C@@H](O)[C@H]1OC[C@H](O)[C@H]1O
active: [1] 71.7 µM
not listed: [13] | [14] | [15] | [17] | [18]
inactive: all other assays above

C[C@]12C=CC(=O)C=C1CC[C@H]1[C@@H]3C[C@@H](O)[C@](O)(C(=O)CO)[C@@]3(C)C[C@H](O)[C@@]12F
active: [12] 37.2 µM
not listed: [4] | [14] | [15] | [16] | [17] | [19]
inactive: all other assays above

Cc1ncc([C@@H](CCCCCCc2ccc3c(n2)NCCC3)CC(=O)O)cn1
active: [1] 27.6 µM
not listed: [12] | [13] | [14] | [15] | [18]
inactive: all other assays above
